Laboratory results published in article PMC5540273 (PLoS ONE, 2017).

Assays:
Conditions in all cases: concentration: 1 μM, replicates: in singlicate; n = 1
PRKCH = tested on: PRKCH
PRKCI = tested on: PRKCI
PRKCQ = tested on: PRKCQ
PRKD1 = tested on: PRKD1
PRKD2 = tested on: PRKD2
PRKD3 = tested on: PRKD3
PRKG1 = tested on: PRKG1
PRKG2 = tested on: PRKG2
PRKR = tested on: T1, PRKR
T1 construct: gene EIF2AK2

PRKX = tested on: PRKX
PRP4 = tested on: PRP4
PYK2 = tested on: T2, PYK2
T2 construct: gene PTK2B

QSK = tested on: QSK
RAF1 = tested on: RAF1
RET = tested on: RET
RIOK1 = tested on: RIOK1
RIOK2 = tested on: RIOK2
RIOK3 = tested on: RIOK3
RIPK1 = tested on: RIPK1
RIPK2 = tested on: RIPK2
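Note: KINOMEscan kinase panel screen.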

CCn1c(-c2c(N)noc2C)nc2cnccc21 [SB-737856]
%Inh (PRKCH): 6%
%Inh (PRKCI): 7%
%Inh (PRKCQ): 32%
%Inh (PRKD1): 1%
%Inh (PRKD2): 11%
%Inh (PRKD3): 0%
%Inh (PRKG1): 0%
%Inh (PRKG2): 0%
%Inh (PRKR): 0%
%Inh (PRKX): 16%
%Inh (PRP4): 11%
%Inh (PYK2): 2%
%Inh (QSK): 20%
%Inh (RAF1): 23%
%Inh (RET): 0%
%Inh (RIOK1): 11%
%Inh (RIOK2): 0%
%Inh (RIOK3): 7%
%Inh (RIPK1): 0%
%Inh (RIPK2): 0%

Cc1ccccc1Cn1ccn2c(=O)cc(N3CCOCC3)nc12 [GSK2269905]
%Inh (PRKCH): 20%
%Inh (PRKCI): 0%
%Inh (PRKCQ): 0%
%Inh (PRKD1): 0%
%Inh (PRKD2): 9%
%Inh (PRKD3): 0%
%Inh (PRKG1): 19%
%Inh (PRKG2): 0%
%Inh (PRKR): 0%
%Inh (PRKX): 0%
%Inh (PRP4): 14%
%Inh (PYK2): 0%
%Inh (QSK): 0%
%Inh (RAF1): 8%
%Inh (RET): 0%
%Inh (RIOK1): 0%
%Inh (RIOK2): 0%
%Inh (RIOK3): 0%
%Inh (RIPK1): 0%
%Inh (RIPK2): 0%

CS(=O)(=O)CCNCc1nc(-c2ccc3ncnc(Nc4ccc(OCc5ccccc5)c(Cl)c4)c3c2)cs1.Cl [GW582764]
%Inh (PRKCH): 2%
%Inh (PRKCI): 39%
%Inh (PRKCQ): 3%
%Inh (PRKD1): 2%
%Inh (PRKD2): 0%
%Inh (PRKD3): 100%
%Inh (PRKG1): 0%
%Inh (PRKG2): 1%
%Inh (PRKR): 0%
%Inh (PRKX): 0%
%Inh (PRP4): 51%
%Inh (PYK2): 1%
%Inh (QSK): 0%
%Inh (RAF1): 13%
%Inh (RET): 0%
%Inh (RIOK1): 0%
%Inh (RIOK2): 0%
%Inh (RIOK3): 0%
%Inh (RIPK1): 0%
%Inh (RIPK2): 68%

COc1cccc(NC(=O)Nc2ccc(C)c(-c3ccc(C(=O)Nc4ccncc4)cc3)c2)c1 [GSK1398474]
%Inh (PRKCH): 14%
%Inh (PRKCI): 16%
%Inh (PRKCQ): 19%
%Inh (PRKD1): 6%
%Inh (PRKD2): 0%
%Inh (PRKD3): 0%
%Inh (PRKG1): 0%
%Inh (PRKG2): 50%
%Inh (PRKR): 0%
%Inh (PRKX): 26%
%Inh (PRP4): 52%
%Inh (PYK2): 13%
%Inh (QSK): 0%
%Inh (RAF1): 78%
%Inh (RET): 33%
%Inh (RIOK1): 27%
%Inh (RIOK2): 0%
%Inh (RIOK3): 0%
%Inh (RIPK1): 0%
%Inh (RIPK2): 0%

COc1ccc(Nc2nccc(N3CCC(NC(=O)c4cc5ccccc5s4)C3)n2)cc1 (stereo not drawn) [GSK1379738]
%Inh (PRKCH): 0%
%Inh (PRKCI): 15%
%Inh (PRKCQ): 7%
%Inh (PRKD1): 0%
%Inh (PRKD2): 12%
%Inh (PRKD3): 100%
%Inh (PRKG1): 0%
%Inh (PRKG2): 0%
%Inh (PRKR): 0%
%Inh (PRKX): 12%
%Inh (PRP4): 57%
%Inh (PYK2): 0%
%Inh (QSK): 0%
%Inh (RAF1): 11%
%Inh (RET): 14%
%Inh (RIOK1): 24%
%Inh (RIOK2): 0%
%Inh (RIOK3): 36%
%Inh (RIPK1): 28%
%Inh (RIPK2): 0%

O=c1cc(N2CCOCC2)nc2n(Cc3cccc(Cl)c3Cl)c3ccccc3n12 [GSK2299009]
%Inh (PRKCH): 24%
%Inh (PRKCI): 8%
%Inh (PRKCQ): 0%
%Inh (PRKD1): 7%
%Inh (PRKD2): 0%
%Inh (PRKD3): 3%
%Inh (PRKG1): 9%
%Inh (PRKG2): 1%
%Inh (PRKR): 0%
%Inh (PRKX): 22%
%Inh (PRP4): 0%
%Inh (PYK2): 29%
%Inh (QSK): 0%
%Inh (RAF1): 10%
%Inh (RET): 52%
%Inh (RIOK1): 42%
%Inh (RIOK2): 17%
%Inh (RIOK3): 32%
%Inh (RIPK1): 19%
%Inh (RIPK2): 32%

COC(=O)c1cccc(NC(=O)NC2CCN(c3ccnc(Nc4ccc(OC)cc4)n3)C2)c1 (stereo not drawn) [GSK1379746]
%Inh (PRKCH): 31%
%Inh (PRKCI): 13%
%Inh (PRKCQ): 0%
%Inh (PRKD1): 0%
%Inh (PRKD2): 0%
%Inh (PRKD3): 0%
%Inh (PRKG1): 0%
%Inh (PRKG2): 0%
%Inh (PRKR): 0%
%Inh (PRKX): 0%
%Inh (PRP4): 59%
%Inh (PYK2): 0%
%Inh (QSK): 1%
%Inh (RAF1): 23%
%Inh (RET): 0%
%Inh (RIOK1): 43%
%Inh (RIOK2): 0%
%Inh (RIOK3): 0%
%Inh (RIPK1): 0%
%Inh (RIPK2): 4%

Nc1ncnc2occ(-c3ccc4c(c3)CCN4C(=O)Cc3cc(F)ccc3F)c12 [GSK2645446]
%Inh (PRKCH): 0%
%Inh (PRKCI): 23%
%Inh (PRKCQ): 0%
%Inh (PRKD1): 0%
%Inh (PRKD2): 0%
%Inh (PRKD3): 0%
%Inh (PRKG1): 7%
%Inh (PRKG2): 17%
%Inh (PRKR): 3%
%Inh (PRKX): 0%
%Inh (PRP4): 25%
%Inh (PYK2): 0%
%Inh (QSK): 0%
%Inh (RAF1): 0%
%Inh (RET): 10%
%Inh (RIOK1): 37%
%Inh (RIOK2): 0%
%Inh (RIOK3): 0%
%Inh (RIPK1): 98.6%
%Inh (RIPK2): 0%

Fc1ccc(-c2nn3cccc(F)c3c2-c2ccncc2)cc1 [GW475620]
%Inh (PRKCH): 42%
%Inh (PRKCI): 39%
%Inh (PRKCQ): 14%
%Inh (PRKD1): 16%
%Inh (PRKD2): 60%
%Inh (PRKD3): 34%
%Inh (PRKG1): 34%
%Inh (PRKG2): 0%
%Inh (PRKR): 0%
%Inh (PRKX): 4%
%Inh (PRP4): 29%
%Inh (PYK2): 0%
%Inh (QSK): 0%
%Inh (RAF1): 17%
%Inh (RET): 98%
%Inh (RIOK1): 30%
%Inh (RIOK2): 7%
%Inh (RIOK3): 39%
%Inh (RIPK1): 0%
%Inh (RIPK2): 27%

Cc1ccc(NC(=O)Nc2ccc(Cl)cc2)cc1-c1ccc(C(=O)Nc2ccncc2)cc1 [GSK1398472]
%Inh (PRKCH): 27%
%Inh (PRKCI): 27%
%Inh (PRKCQ): 10%
%Inh (PRKD1): 0%
%Inh (PRKD2): 0%
%Inh (PRKD3): 35%
%Inh (PRKG1): 8%
%Inh (PRKG2): 0%
%Inh (PRKR): 1%
%Inh (PRKX): 24%
%Inh (PRP4): 21%
%Inh (PYK2): 15%
%Inh (QSK): 1%
%Inh (RAF1): 87%
%Inh (RET): 6%
%Inh (RIOK1): 31%
%Inh (RIOK2): 0%
%Inh (RIOK3): 31%
%Inh (RIPK1): 0%
%Inh (RIPK2): 12%

O=C(Nc1n[nH]c2nc(-c3cccs3)c(Br)cc12)C1CCCC1 [SB-743341]
%Inh (PRKCH): 21%
%Inh (PRKCI): 21%
%Inh (PRKCQ): 32%
%Inh (PRKD1): 7%
%Inh (PRKD2): 0%
%Inh (PRKD3): 23%
%Inh (PRKG1): 4%
%Inh (PRKG2): 0%
%Inh (PRKR): 0%
%Inh (PRKX): 0%
%Inh (PRP4): 15%
%Inh (PYK2): 0%
%Inh (QSK): 4%
%Inh (RAF1): 6%
%Inh (RET): 16%
%Inh (RIOK1): 24%
%Inh (RIOK2): 7%
%Inh (RIOK3): 11%
%Inh (RIPK1): 25%
%Inh (RIPK2): 3%

CC(=O)c1c(C)c2cnc(Nc3ccc(N4CCNCC4)cn3)nc2n(C2CCCC2)c1=O
%Inh (PRKCH): 0%
%Inh (PRKCI): 5%
%Inh (PRKCQ): 0%
%Inh (PRKD1): 0%
%Inh (PRKD2): 0%
%Inh (PRKD3): 0%
%Inh (PRKG1): 9%
%Inh (PRKG2): 0%
%Inh (PRKR): 0%
%Inh (PRKX): 0%
%Inh (PRP4): 0%
%Inh (PYK2): 0%
%Inh (QSK): 0%
%Inh (RAF1): 0%
%Inh (RET): 0%
%Inh (RIOK1): 0%
%Inh (RIOK2): 0%
%Inh (RIOK3): 0%
%Inh (RIPK1): 0%
%Inh (RIPK2): 0%

O=c1cc(N2CCOCC2)nc2n(Cc3ccccc3F)ccn12 [GSK2297428]
%Inh (PRKCH): 18%
%Inh (PRKCI): 1%
%Inh (PRKCQ): 0%
%Inh (PRKD1): 0%
%Inh (PRKD2): 0%
%Inh (PRKD3): 0%
%Inh (PRKG1): 0%
%Inh (PRKG2): 0%
%Inh (PRKR): 0%
%Inh (PRKX): 0%
%Inh (PRP4): 7%
%Inh (PYK2): 0%
%Inh (QSK): 0%
%Inh (RAF1): 0%
%Inh (RET): 0%
%Inh (RIOK1): 38%
%Inh (RIOK2): 42%
%Inh (RIOK3): 28%
%Inh (RIPK1): 0%
%Inh (RIPK2): 2%

CNc1cc(-c2ccc3c(N)n[nH]c3c2)nc(N)n1 [GSK2224810]
%Inh (PRKCH): 0%
%Inh (PRKCI): 27%
%Inh (PRKCQ): 0%
%Inh (PRKD1): 0%
%Inh (PRKD2): 6%
%Inh (PRKD3): 6%
%Inh (PRKG1): 0%
%Inh (PRKG2): 85%
%Inh (PRKR): 18%
%Inh (PRKX): 57%
%Inh (PRP4): 0%
%Inh (PYK2): 0%
%Inh (QSK): 0%
%Inh (RAF1): 0%
%Inh (RET): 35%
%Inh (RIOK1): 84%
%Inh (RIOK2): 12%
%Inh (RIOK3): 72%
%Inh (RIPK1): 3%
%Inh (RIPK2): 9%

Cc1ccc(NC(=O)Nc2ccccc2F)cc1-c1ccc(C(=O)Nc2ccncc2)cc1 [GSK1398477]
%Inh (PRKCH): 39%
%Inh (PRKCI): 0%
%Inh (PRKCQ): 19%
%Inh (PRKD1): 0%
%Inh (PRKD2): 4%
%Inh (PRKD3): 23%
%Inh (PRKG1): 8%
%Inh (PRKG2): 0%
%Inh (PRKR): 0%
%Inh (PRKX): 49%
%Inh (PRP4): 2%
%Inh (PYK2): 0%
%Inh (QSK): 20%
%Inh (RAF1): 70%
%Inh (RET): 21%
%Inh (RIOK1): 44%
%Inh (RIOK2): 11%
%Inh (RIOK3): 6%
%Inh (RIPK1): 15%
%Inh (RIPK2): 6%
